# Rows were chosen to be rich in hits. Some 6.1% of all compounds tested hit in one or more screens of this group.
# TGFb inhibitor – qHTS for Inhibitors of TGF-b. HepG2 CAGA-GFP TGF-b/SMAD3 reporter, GFP fluorescence, 18 h; TGF-beta stimulated, 500 pg/mL final. Potency, µM (top dose mostly 46.1 µM), for inactives: top-dose activity, negative = inhibition, usual class: inhibitors. hit rate 1.2% among 410,000. AID 588855, 2011; further: on the % scale 0 is the no-effect control and ±100 the full control effect; nearly all actives have a fitted effect of over 65% in size
#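 First, reporter cells (HEPG2 CAGA-GFP) rested 2 h at 37 degrees C. Next, compounds were pinned in and TGF-beta added to 500 pg/mL final. After 18 h, GFP was imaged per cell and summed per well.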
# Gal4-VP16 FLuc – VP16 counterscreen qHTS for inhibitors of ROR gamma transcriptional activity; Potency, µM (series often up to 53.6 µM), without a hit: at the highest dose activity, negative = inhibition, most hits filed as inhibitors; hit rate 3.5% among 310,000; Drosophila S2 Gal4-VP16 UAS-luciferase, luminescence, 20 h;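 further: Gal4-VP16 expression switched on by copper sulfate through the metallothionein promoter; on the % scale 0 is the no-effect control and ±100 the full control effect; nearly all actives have a fitted effect of over 50% in size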
# S2 tox – Viability Counterscreen for Primary qHTS for Inhibitors of ATXN expression; AID 651635, 2014; hit rate 0.49% among 400,000; Potency, µM (highest dose often 56.7 µM), hits mostly cytotoxic; S2 cells (HEK-293 line with an ATXN2-luciferase reporter) viability, CellTiter-Fluor protease fluorescence, 24 h; further: nearly all actives have a fitted effect of over 40% in size
# ATXN2 expr inh – Primary qHTS for Inhibitors of ATXN expression; HEK-293 ATXN2-luciferase reporter, luminescence, 24 h; Potency, µM (top dose mostly 57 µM), for the others: top-dose activity change, negative = inhibition, actives largely listed as inhibitors; hit rate 0.72% among 360,000; AID 1745845, 2022; further: on the % scale 0 is the no-effect control and ±100 the full control effect; nearly all actives have a fitted effect of over 55% in size
#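 qHTS (up to 57 uM final) was run with 24 h compound exposure of reporter cells at 37 °C. Each well was multiplexed: SteadyGlo luminescence measured ATXN2-luciferase expression after a fluorogenic Gly-Phe-AFC viability readout (25 uM final).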
# HepG2 tox – qHTS for Inhibitors of TGF-b: Cytotox Counterscreen. Potency, µM (doses to about 46.1 µM), for the others: top-dose activity change, negative = cytotoxicity, most hits filed as cytotoxic. hit rate 0.76% among 410,000. HepG2 CAGA-GFP viability, ATP luminescence, 18 h
#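 HepG2 CAGA-GFP cells (1000/well, DMEM with 1% FBS) received compound, then TGF-beta at 500 pg/mL final, and were incubated 18 hours at 37 degrees C. Viability was read by CellTiter-Glo luminescence. Media-only wells were set as complete cell-killing and DMSO as no toxicity.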
# RORgamma inh – qHTS for inhibitors of ROR gamma transcriptional activity; hit rate 5.4% among 310,000; Potency, µM (highest dose often 53.6 µM), for inactives: top-dose activity change, negative = inhibition, actives largely listed as inhibitors; Drosophila S2 Gal4-RORgamma UAS-luciferase reporter, 20 h; Nuclear receptor ROR-gamma (Mus musculus), P51450; AID 2551, 2010; further: on the % scale 0 is the no-effect control and ±100 the full control effect; nearly all actives have a fitted effect of over 60% in size
# Target sequence (P51450 whole entry, looked up, the tested form may be a part): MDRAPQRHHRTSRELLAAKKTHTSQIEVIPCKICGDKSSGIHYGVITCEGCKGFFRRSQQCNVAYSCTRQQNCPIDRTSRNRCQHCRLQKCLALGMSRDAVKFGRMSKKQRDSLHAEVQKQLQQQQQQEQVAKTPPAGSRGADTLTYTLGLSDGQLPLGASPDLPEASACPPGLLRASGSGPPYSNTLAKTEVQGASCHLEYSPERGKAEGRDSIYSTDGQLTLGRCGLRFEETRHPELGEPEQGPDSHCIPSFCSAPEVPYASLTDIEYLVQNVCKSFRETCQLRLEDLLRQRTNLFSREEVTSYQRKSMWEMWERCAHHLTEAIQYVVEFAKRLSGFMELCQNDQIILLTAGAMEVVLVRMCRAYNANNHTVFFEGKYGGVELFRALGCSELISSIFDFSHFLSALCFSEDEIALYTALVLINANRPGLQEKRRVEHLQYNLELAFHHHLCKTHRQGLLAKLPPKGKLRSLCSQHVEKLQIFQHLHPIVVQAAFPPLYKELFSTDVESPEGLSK
#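 Using a luciferase readout, inhibitors were identified by reduced reporter activity in Drosophila cells coexpressing a copper-inducible Gal4–ROR gamma fusion and UAS-driven Photinus luciferase, incubated 20 hr after 700 uM copper sulfate.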
# Numbers without * were called inactive; i = inactive; u = inconclusive; x = not tested or not shown; ! = a repeat was not active; [ ] = dose if it differs, or a comment. The call rests on the fitted dose curve; in most records, active means well fitted curve in the direction sought with a large enough effect; inconclusive means small, poorly fitted or top-dose-only effect, or another doubt; inactive means no such curve, though single readings can be large; an effect the other way counts as inactive or inconclusive. Potency means the concentration at half of the fitted maximal effect.
SMILES,TGFb inhibitor,Gal4-VP16 FLuc,S2 tox,ATXN2 expr inh,HepG2 tox,RORgamma inh
Cc1cccc(CS(=O)(=O)c2ncc(Cl)c(C(=O)Nc3nc4ccc(F)cc4s3)n2)c1,u,x,i,14.1%,-24.4%,x
CC(=O)Nc1ccc(-c2ccnc3c2CC(C)(C(=O)Nc2ccc(Cl)c(C(F)(F)F)c2)O3)cc1 (centres undefined),u,x,12.6µM*,20µM*,-59.2%,x
Cn1c(=NC(=O)CCl)sc2ccccc21,u,u,31.6µM*,u,11.2µM*,u
Oc1ccc(Br)cc1-c1ccn[nH]1,0.3%,6.31µM*,i,13.6%,-14.3%,2.82µM*
CCOc1ccc(N(CCCCO)C(=S)NC(=O)c2ccc(C)c(Br)c2)cc1,-5.2%,5.62µM*,i,4.4%,-2.6%,2.51µM*
Cc1ccc(Cn2cc(S(=O)(=O)c3cccc(Cl)c3)c(=O)c3cc(F)c(N4CCCCC4)cc32)cc1,3.5%,x,x,x,4.3%,x
COC(=O)C=C1CCC2C3CCC4=CC(=O)C(Br)CC4(C)C3C(=O)CC12C (centres undefined),10.4%,x,x,31.6µM*,-30.2%,x
Cc1onc(-c2ccccc2)c1-c1nnc(-c2ccccc2C(F)(F)F)o1,-21.5%,2.2%,i,-29.6%,4.4%,28.6%
CCCCN(CC)Cc1ccc(CNC(=S)Nc2c(C)cc(C)cc2C)o1,-4.2%,6.31µM*,u,-12.6%,-22.1%,3.16µM*
CCc1cnn2c(NCc3ccc[n+]([O-])c3)cc(N3CCCC[C@@H]3CCO)nc12,x,x,x,0.0137µM*,x,x
S=c1[nH]ncn2c1cc1oc3ccccc3c12,-26.4%,-17.8%,u,4.7%,5.4%,2.51µM*
O=C(NCc1cc([N+](=O)[O-])ccc1O)c1cccc(NS(=O)(=O)c2ccccc2)c1,-14.6%,12.6µM*,i,0.3%,15.8%,11.2µM*
CS(=O)(=O)c1ccc(NC(=O)COc2ccccc2C(=O)Nc2ccccc2)cc1,-7.4%,x,x,x,-17.0%,x
COc1ccc(C(=O)CSc2cc(C)nc3nc(C)nn23)cc1OC,-26.7%,u,i,29.6%,-33.1%,15.8µM*
Cc1ccc(N=Cc2c(C)[nH]n(-c3nc4ccccc4[nH]3)c2=O)cc1,-6.5%,11.2µM*,i,u,0.398µM*,2.82µM*
Cc1ccccc1NC(=O)CSc1nc2ccc(NC(=O)COc3ccccc3F)cc2s1,u,x,u,17.8µM*,-26.1%,x
CN(C)CCNC(=O)CN1C(=O)COc2ccc(S(=O)(=O)N3CCCC3)cc21,0.6%,x,i,-2.0%,1.8%,x
COc1ccc(C)cc1Nc1c2c(nc3ccccc13)CCC2,7.94µM*,u,6.31µM*!,u,-16.6%,-32.7%
COc1ccc(Cl)cc1Nc1sc(C(=O)c2ccccc2)c(N)c1C(=O)Nc1ccccc1,15.8µM*,x,u,-10.3%,-33.0%,x
O=C1C2C3C=CC(C3)C2C(=O)N1/N=C/c1cn(Cc2ccc(F)cc2)c2ccccc12 (centres undefined),u,-6.7%,i,u,0.891µM*,33.5%
Cc1onc(-c2ccccc2)c1C(=O)NNC(=S)NC(=O)c1ccc(Br)cc1,0.0%,3.55µM*,i,0.0%,-34.1%,4.47µM*
Cc1ccc(/C=N/NC(=O)c2cccnc2)s1,15.8%,-81.0%,i,2.5%,2.3%,17.8µM*
Cc1cccc(N2CN(Cc3cccnc3)CNC2=S)c1,11.5%,4.3%,i,-11.2%,4.0%,-4.6%
O=C(NNc1nc2cc3c(cc2s1)OCCO3)c1ccc(F)cc1,-8.8%,u,u,1.0%,-28.1%,2.82µM*
CCN1CCN(c2ccc(NC(=O)c3ccc(Br)o3)cc2)CC1,5.1%,x,i,-4.8%,-13.3%,x
SMILES,TGFb inhibitor,Gal4-VP16 FLuc,S2 tox,ATXN2 expr inh,HepG2 tox,RORgamma inh
O=C(COc1ccc2ccccc2c1)NNC(=O)c1cnccn1,-17.1%,-14.6%,i,-23.4%,-33.2%,u
Cc1ccc(C2CC2C(=O)NNC(=S)Nc2cccc(Cl)c2)cc1 (centres undefined),u,-5.1%,i,-22.6%,-34.1%,-26.3%
C1Cc2[nH]nc(-c3nn[nH]n3)c2C1,x,x,x,-7.1%,x,x
Cc1ccc(Cl)cc1N1CCN(C(=O)Cn2ccc3ccccc3c2=O)CC1,-25.5%,9.5%,i,-21.4%,-14.4%,32.1%
Cc1cccc(C(=O)c2cnc3ccccc3c2-c2ccccc2)c1,u,10µM*,i,0.8%,-41.8%,u
CCC/C(=N/NC(=O)c1cccc(Cl)c1)c1ccccc1,-7.8%,u,i,12.2%,-11.0%,12.6µM*
CC(C)Oc1ccc(CNC(=S)Nc2ccccc2)cc1Cl,u,11.2µM*,u,x,-26.5%,11.2µM*
CCOC(=O)c1c(C)oc2c(CN3CCN(C)CC3)c(Br)c(OC)c(O)c12,-10.1%,17.8µM*,i,-16.3%,-11.5%,u
CCOc1ccc(CC(=O)Nc2c(C(=O)c3ccccc3)oc3ccc(Cl)cc23)cc1OCC,-0.5%,x,x,0.8%,2.0%,x
On1onc2c3cc(-c4ccccc4)nc3ccc21,u,10µM*,u,u,-18.8%,7.94µM*
CC(=O)COc1ccc2c(c1C)O/C(=C\c1ccco1)C2=O,0.9%,-20.1%,u,x,-24.8%,10µM*
CCOc1ccc(-c2nc(CSCC(=O)N3CCN(c4cccc(C(F)(F)F)c4)CC3)c(C)o2)cc1,u,x,x,x,-37.6%,x
CC(C)N(C(=O)[C@H]1C[C@H](CC(=O)NCC23CC4CC(CC(C4)C2)C3)C(=O)N2CCc3c([nH]c4cc(CCC(=O)N(C)C)ccc34)[C@]12C)C(C)C,u,x,25.1µM*,u,-72.5%,x
CCCCN1CNC(=S)N(c2ccc(C(=O)OCC)cc2)C1,-3.8%,-21.1%,i,-21.2%,2.8%,u
COc1ccc(CC(=O)N2N=C(C)CC2(O)c2cccnc2)cc1OC (centres undefined),-2.6%,u,i,-3.0%,-19.2%,11.2µM*
COc1ccc(CNC(=S)Nc2cccc(C)c2C)cc1,-4.6%,7.94µM*,i,-3.8%,-18.6%,2.51µM*
Cc1nc2ccc(NS(=O)(=O)c3c(C)c(C)cc(C)c3C)cc2s1,-12.6%,-21.0%,i,-28.0%,-6.8%,u
COc1ccccc1-c1nc(-c2ccccn2)no1,5.9%,7.08µM*,i,u,-100.1%,2.51µM*
CN(C)c1ccc(CNC(=O)c2ccc3nc(CCc4ccccc4)oc3c2)cc1,10.7%,x,x,x,-1.1%,x
CN(C)/C=N/C(=S)Nc1ccccc1Cl,10.7%,8.4%[10 µM],i,27.0%,-12.3%,6.31µM*
C/C(=N\Nc1nc(-c2ccccn2)nc2ccccc12)c1ccc(F)cc1,u,1.12µM*,u,x,-42.5%,0.126µM*
CC(=O)Nc1nnc(-c2ccc3c(c2)CCCC3)o1,-23.1%,3.55µM*,u,-23.8%,-35.5%,7.08µM*
